From PubChem BioAssay AID1159580 (chemical genetic matrix, 2015)
Hit rate of the full screen: of about 5,500 compounds, about 2,000 (36%) were called active. Another 18% or so got no clear call; they are omitted. No stated cut-off is given here; in the data, active means normalized growth mostly below about 0.91 (no sharp cut-off); inconclusive means no clear call, values can overlap the other calls; inactive means mostly above about 0.92. This is one part of the list.

Assay: chemical genetic growth profiling, strain panel (AID 1159580);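 further: tested at 20 µM; growth read once vehicle control cultures reached saturation at 30 °C; 1 = growth at the plate median or of vehicle wells; lower values mean less growth of the strain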
Conditions: S. cerevisiae deletion strains, growth OD

Measured: normalized growth

COc1ccc2oc3ccccc3c(=O)c2c1
inactive: locus YAL021C, strain ccr4, hits give low values 0.948 | locus YCR088W, strain abp1, hits give low values 0.956 | locus YDL005C, strain med2, hits give low values 0.978 | locus YDL035C, strain GPR1, hits give low values 0.861 | locus YDL040C, strain nat1, hits give low values 0.935 | locus YDR001C, strain nth1, hits give low values 0.944 | locus YDR069C, strain doa4, hits give low values 0.918 | locus YDR159W, strain sac3, hits give low values 0.901 | locus YDR297W, strain sur2, hits give low values 0.935 | locus YEL037C, strain rad23, hits give low values 0.925 | locus YER015W, strain faa2, hits give low values 0.931 | locus YER155C, strain BEM2, hits give low values 0.997 | locus YER167W, strain BCK2, hits give low values 0.918 | locus YFR010W, strain ubp6, hits give low values 0.904 | locus YGL227W, strain vid30, hits give low values 0.94 | locus YGR252W, strain gcn5, hits give low values 0.799 | locus YHR027C, strain rpn1, hits give low values 0.939 | locus YIL073C, strain SPO22, hits give low values 0.736 | locus YJL092W, strain hpr5, hits give low values 0.944 | locus YJL115W, strain asf1, hits give low values 0.948 | locus YJL129C, strain trk1, hits give low values 0.921 | locus YJL154C, strain vps35, hits give low values 0.947
active: locus YAL026C, strain drs2, hits give low values 0.884 | locus YAL030W, strain snc1, hits give low values 0.926 | locus YBL061C, strain skt5, hits give low values 0.896 | locus YBR009C, strain hhf1, hits give low values 0.712 | locus YBR021W, strain FUR4, hits give low values 1.22 [resistant] | locus YBR023C, strain chs3, hits give low values 0.874 | locus YBR171W, strain sec66, hits give low values 0.886 | locus YBR229C, strain ROT2, hits give low values 0.885 | locus YBR231C, strain swc5, hits give low values 0.76 | locus YBR279W, strain paf1, hits give low values 0.883 | locus YCL011C, strain gbp2, hits give low values 0.899 | locus YCL016C, strain dcc1, hits give low values 0.842 | locus YCL029C, strain bik1, hits give low values 0.884 | locus YCL061C, strain MRC1, hits give low values 0.9 | locus YCL069W, strain vba3, hits give low values 0.922 | locus YDL074C, strain BRE1, hits give low values 0.762 | locus YDL101C, strain DUN1, hits give low values 0.76 | locus YDL134C, strain PPH21, hits give low values 0.791 | locus YDL185W, strain tfp1, hits give low values 0.809 | locus YDL192W, strain arf1, hits give low values 0.814 | locus YDR101C, strain arx1, hits give low values 0.88 | locus YDR137W, strain rgp1, hits give low values 0.556 | locus YDR150W, strain NUM1, hits give low values 0.904 | locus YDR162C, strain NBP2, hits give low values 0.437 | locus YDR195W, strain ref2 1.28 [resistant] | locus YDR318W, strain mcm21, hits give low values 0.862 | locus YDR334W, strain swr1, hits give low values 0.852 | locus YDR335W, strain msn5, hits give low values 0.874 | locus YDR388W, hits give low values 0.901 | locus YDR392W, strain spt3, hits give low values 0.35 | locus YDR502C, strain sam2, hits give low values 0.848 | locus YEL003W, strain gim4, hits give low values 0.819 | locus YEL061C, strain CIN8 (second series), hits give low values 0.676 | locus YEL061C, strain CIN8, hits give low values 0.718 | locus YER016W, strain bim1, hits give low values 0.903 | locus YER110C, hits give low values 0.837 | locus YER111C, strain swi4, hits give low values 0.87 | locus YER155C, strain BEM2 (second series), hits give low values 0.249 | locus YGL078C, strain dbp3, hits give low values 0.9 | locus YGL086W, strain mad1, hits give low values 0.836 | locus YGL167C, strain pmr1, hits give low values 0.902 | locus YGL173C, strain kem1, hits give low values 0.882 | locus YGL240W, strain doc1, hits give low values 0.785 | locus YGL248W, strain PDE1, hits give low values 0.836 | locus YGL253W, strain hxk2, hits give low values 0.74 | locus YGR135W, strain pre9, hits give low values 0.811 | locus YHR013C, strain ard1, hits give low values 0.631 | locus YHR030C, strain SLT2, hits give low values 0.656 | locus YHR079C, strain IRE1 (second series), hits give low values 0.902 | locus YHR094C, strain hxt1, hits give low values 0.912 | locus YHR129C, strain ARP1, hits give low values 0.897 | locus YHR142W, strain chs7, hits give low values 0.688 | locus YHR200W, strain rpn10, hits give low values 0.862 | locus YIL066C, strain RNR3, hits give low values 0.761 | locus YIL125W, strain kgd1, hits give low values 0.9 | locus YIR030C, strain dcg1, hits give low values 0.91 | locus YJL095W, strain BCK1 (second series), hits give low values 0.65 | locus YJL095W, strain BCK1, hits give low values 0.428 | locus YJL134W, strain LCB3, hits give low values 0.913 | locus YJL164C, strain tpk1, hits give low values 0.844 | locus YJL166W, strain qcr8, hits give low values 0.756 | locus YJL168C, strain set2, hits give low values 0.903 | locus YJL187C, strain SWE1 (second series), hits give low values 0.828
